The source made the active and inactive calls.
What was measured:
[1] = binders of probe aFSTL3 on microarray, primary screen, stem cell growth factor project, biochemical, small-molecule microarray, fluorescence 635/667 (AID 1064); conditions: higher = more signal;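 further: measures binding of the biotinylated anti-FSTL3 antibody to printed compounds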
[2] = binders from COS7 lysate, DM2A8 probe, primary screen, torsin A project, cell lysate, small-molecule microarray, fluorescence 635/667 (AID 1065); conditions: higher = more signal, COS7 lysate expressing mutant human TOR1A
[3] = binders of probe aFGF2 on microarray, primary screen, stem cell growth factor project, biochemical, small-molecule microarray, fluorescence 635/667 (AID 1067); conditions: higher = more signal;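 further: measures binding of biotinylated aFGF2 protein to printed compounds on slides; z-score merges feature fluorescence and signal-to-noise across triplicate slides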
[4] = binders of probe aFGF10 on microarray, primary screen, stem cell growth factor project, biochemical, small-molecule microarray, fluorescence 635/667 (AID 1071); conditions: higher = more signal;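 further: score merges 667 nm spot intensity and signal to noise from triplicate slides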
[5] = target: Neurogenic locus notch homolog protein 2 (Homo sapiens) (UniProt Q04721); test: Notch2 binders on small-molecule microarrays, primary screen, biochemical, small-molecule microarray, 635 nm fluorescence, stem cell growth factors (AID 1073); conditions: Notch2 binding, higher = more signal
[6] = target: Pro-neuregulin-1, membrane-bound isoform (Homo sapiens) (UniProt Q02297); test: NRG1 binders on small-molecule microarrays, primary screen, psychiatric disease protein project, biochemical, small-molecule microarray, fluorescence 635/667 (AID 1075); conditions: NRG1 binding, 635 nm fluorescence, higher = more signal;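 further: score combines 667 nm spot fluorescence with signal to noise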
Pro-neuregulin-1, membrane-bound isoform (Homo sapiens), sequence (Q02297 whole entry, looked up, the tested form may be a part, canonical isoform): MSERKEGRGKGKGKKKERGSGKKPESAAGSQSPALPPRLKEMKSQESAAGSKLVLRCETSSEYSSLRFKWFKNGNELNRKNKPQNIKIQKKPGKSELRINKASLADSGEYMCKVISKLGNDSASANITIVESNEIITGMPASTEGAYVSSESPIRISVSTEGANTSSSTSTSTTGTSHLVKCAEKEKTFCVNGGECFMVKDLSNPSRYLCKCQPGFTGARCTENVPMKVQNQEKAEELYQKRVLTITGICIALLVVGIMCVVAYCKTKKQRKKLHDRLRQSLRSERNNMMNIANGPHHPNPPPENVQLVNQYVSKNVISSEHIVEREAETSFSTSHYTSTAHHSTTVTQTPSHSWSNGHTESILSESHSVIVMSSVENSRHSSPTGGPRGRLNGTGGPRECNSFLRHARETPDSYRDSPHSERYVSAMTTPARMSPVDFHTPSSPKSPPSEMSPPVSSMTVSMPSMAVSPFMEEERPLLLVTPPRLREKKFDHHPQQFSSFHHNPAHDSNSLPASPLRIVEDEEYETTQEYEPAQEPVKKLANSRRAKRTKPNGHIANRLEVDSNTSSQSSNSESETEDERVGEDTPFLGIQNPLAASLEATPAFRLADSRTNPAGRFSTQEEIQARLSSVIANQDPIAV

[7] = tested on: Neuregulin-1 EGF-like domain; test: binders of neuregulin-1 EGF-like domain, primary screen, biochemical, small-molecule microarray, 635 nm fluorescence (AID 1081); conditions: small-molecule microarray binding, higher = more signal;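 further: binding of the protein to compounds printed on small-molecule microarray slides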
[8] = FRG1 promoter luciferase signal modulators, primary screen, FRG1 inhibition for FSHD, cell-based, C2C12 myotubes, firefly/Renilla luciferase, luminescence (AID 1084); conditions: higher = more signal, called active from +8 up or from −8 down
[9] = binders of probe aFST on microarray, primary screen, stem cell growth factor project, biochemical, small-molecule microarray, fluorescence 635/667 (AID 1086); conditions: higher = more signal;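 further: score merges 667 nm fluorescence with signal-to-noise of each printed compound spot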
[10] = binders of probe aHhip on microarray, primary screen, stem cell growth factor project, biochemical, small-molecule microarray, fluorescence 635/667 (AID 1087); conditions: higher = more signal;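 further: score merges spot fluorescence at 667nm with spot signal to noise ratio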
[11] = tested on: PRMT1 (protein arginine N-methyltransferase 1); test: PRMT1 binders on small-molecule microarrays, primary screen, biochemical, small-molecule microarray, 635 nm fluorescence (AID 1088); conditions: small-molecule microarray binding, higher = more signal;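 further: binding of Prmt1 protein to compounds spotted on small-molecule microarray slides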
[12] = yeast growth modulation, basal conditions, primary screen, YJM789 clinical isolate, OD600, 24 h (AID 1089);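 further: growth of clinical yeast isolate S. cerevisiae YJM 789 seeded 1000 cells per well; test concentration not given here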; conditions: S. cerevisiae YJM789 growth, higher = more signal, called active from +8 up or from −8 down
[13] = fission yeast growth modulation, primary screen, strain 972, OD600, 24 h, no modulator (AID 1090);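 further: basal condition with compound alone and no growth modifier present; test concentration not given here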; conditions: S. pombe 972 growth, higher = more signal, called active from +8 up or from −8 down
[14] = S. cerevisiae growth modulation with rapamycin, primary screen, strain BY4716, OD600, 96 h (AID 1091); conditions: higher = more signal, called active from +8 up or from −8 down; further: test concentration not given here
[15] = target: Torsin-1A-interacting protein 2 (Homo sapiens) (UniProt Q8NFQ8); test: LULL1 binders on small-molecule microarray, primary screen, cell lysate, human LULL1 lysate, 635/667 nm fluorescence (AID 1092); conditions: hLULL1 lysate binding, 635 nm fluorescence, higher = more signal;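 further: probe is lysate of COS7 cells overexpressing human LULL1; score merges per-feature 667 nm fluorescence with signal-to-noise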
Torsin-1A-interacting protein 2 (Homo sapiens), sequence (Q8NFQ8 whole entry, looked up): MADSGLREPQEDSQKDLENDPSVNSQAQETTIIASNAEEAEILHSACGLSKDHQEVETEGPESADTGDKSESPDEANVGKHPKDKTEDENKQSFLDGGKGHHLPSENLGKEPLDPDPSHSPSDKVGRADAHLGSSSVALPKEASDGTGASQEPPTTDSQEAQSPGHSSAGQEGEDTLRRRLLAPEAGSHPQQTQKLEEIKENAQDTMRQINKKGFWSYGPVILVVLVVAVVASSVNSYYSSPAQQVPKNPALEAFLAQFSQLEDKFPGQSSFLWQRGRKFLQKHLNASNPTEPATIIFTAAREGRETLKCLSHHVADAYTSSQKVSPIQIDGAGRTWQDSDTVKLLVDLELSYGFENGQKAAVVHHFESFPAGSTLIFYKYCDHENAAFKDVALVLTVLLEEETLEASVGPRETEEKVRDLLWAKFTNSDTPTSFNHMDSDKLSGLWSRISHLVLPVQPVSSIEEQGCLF

[16] = E. coli growth modulation, two-sided OD650, primary screen, E. coli filamentation project, strain DRC41, 24 h (AID 1093); conditions: OD650, 24 h, higher = more signal, called active from +8 up or from −8 down;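 further: MC1000 strain lacking acrAB efflux and sulA so SOS filamentation is blocked; test concentration not given here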
[17] = small-molecule microarray binders of probe aLefty2, primary screen, biochemical, biotinylated probe, 635/667 nm fluorescence (AID 1094); conditions: higher = more signal;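 further: score merges spot fluorescence near 667 nm with spot signal-to-noise ratio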
[18] = tested on: Noggin (protein binding on small-molecule microarray); test: Noggin binders on small-molecule microarray, primary screen, biochemical, 635/667 nm fluorescence (AID 1095); conditions: 635 nm fluorescence, higher = more signal;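 further: score merges 667 nm feature fluorescence with signal to noise over triplicate slides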
[19] = target: Neurogenic locus notch homolog protein 3 (Homo sapiens) (UniProt Q9UM47); test: NOTCH3 binders on small-molecule microarray, primary screen, biochemical, 635/667 nm fluorescence (AID 1096); conditions: NOTCH3 binding, 635 nm fluorescence, higher = more signal
Neurogenic locus notch homolog protein 3 (Homo sapiens), sequence (Q9UM47 whole entry, looked up): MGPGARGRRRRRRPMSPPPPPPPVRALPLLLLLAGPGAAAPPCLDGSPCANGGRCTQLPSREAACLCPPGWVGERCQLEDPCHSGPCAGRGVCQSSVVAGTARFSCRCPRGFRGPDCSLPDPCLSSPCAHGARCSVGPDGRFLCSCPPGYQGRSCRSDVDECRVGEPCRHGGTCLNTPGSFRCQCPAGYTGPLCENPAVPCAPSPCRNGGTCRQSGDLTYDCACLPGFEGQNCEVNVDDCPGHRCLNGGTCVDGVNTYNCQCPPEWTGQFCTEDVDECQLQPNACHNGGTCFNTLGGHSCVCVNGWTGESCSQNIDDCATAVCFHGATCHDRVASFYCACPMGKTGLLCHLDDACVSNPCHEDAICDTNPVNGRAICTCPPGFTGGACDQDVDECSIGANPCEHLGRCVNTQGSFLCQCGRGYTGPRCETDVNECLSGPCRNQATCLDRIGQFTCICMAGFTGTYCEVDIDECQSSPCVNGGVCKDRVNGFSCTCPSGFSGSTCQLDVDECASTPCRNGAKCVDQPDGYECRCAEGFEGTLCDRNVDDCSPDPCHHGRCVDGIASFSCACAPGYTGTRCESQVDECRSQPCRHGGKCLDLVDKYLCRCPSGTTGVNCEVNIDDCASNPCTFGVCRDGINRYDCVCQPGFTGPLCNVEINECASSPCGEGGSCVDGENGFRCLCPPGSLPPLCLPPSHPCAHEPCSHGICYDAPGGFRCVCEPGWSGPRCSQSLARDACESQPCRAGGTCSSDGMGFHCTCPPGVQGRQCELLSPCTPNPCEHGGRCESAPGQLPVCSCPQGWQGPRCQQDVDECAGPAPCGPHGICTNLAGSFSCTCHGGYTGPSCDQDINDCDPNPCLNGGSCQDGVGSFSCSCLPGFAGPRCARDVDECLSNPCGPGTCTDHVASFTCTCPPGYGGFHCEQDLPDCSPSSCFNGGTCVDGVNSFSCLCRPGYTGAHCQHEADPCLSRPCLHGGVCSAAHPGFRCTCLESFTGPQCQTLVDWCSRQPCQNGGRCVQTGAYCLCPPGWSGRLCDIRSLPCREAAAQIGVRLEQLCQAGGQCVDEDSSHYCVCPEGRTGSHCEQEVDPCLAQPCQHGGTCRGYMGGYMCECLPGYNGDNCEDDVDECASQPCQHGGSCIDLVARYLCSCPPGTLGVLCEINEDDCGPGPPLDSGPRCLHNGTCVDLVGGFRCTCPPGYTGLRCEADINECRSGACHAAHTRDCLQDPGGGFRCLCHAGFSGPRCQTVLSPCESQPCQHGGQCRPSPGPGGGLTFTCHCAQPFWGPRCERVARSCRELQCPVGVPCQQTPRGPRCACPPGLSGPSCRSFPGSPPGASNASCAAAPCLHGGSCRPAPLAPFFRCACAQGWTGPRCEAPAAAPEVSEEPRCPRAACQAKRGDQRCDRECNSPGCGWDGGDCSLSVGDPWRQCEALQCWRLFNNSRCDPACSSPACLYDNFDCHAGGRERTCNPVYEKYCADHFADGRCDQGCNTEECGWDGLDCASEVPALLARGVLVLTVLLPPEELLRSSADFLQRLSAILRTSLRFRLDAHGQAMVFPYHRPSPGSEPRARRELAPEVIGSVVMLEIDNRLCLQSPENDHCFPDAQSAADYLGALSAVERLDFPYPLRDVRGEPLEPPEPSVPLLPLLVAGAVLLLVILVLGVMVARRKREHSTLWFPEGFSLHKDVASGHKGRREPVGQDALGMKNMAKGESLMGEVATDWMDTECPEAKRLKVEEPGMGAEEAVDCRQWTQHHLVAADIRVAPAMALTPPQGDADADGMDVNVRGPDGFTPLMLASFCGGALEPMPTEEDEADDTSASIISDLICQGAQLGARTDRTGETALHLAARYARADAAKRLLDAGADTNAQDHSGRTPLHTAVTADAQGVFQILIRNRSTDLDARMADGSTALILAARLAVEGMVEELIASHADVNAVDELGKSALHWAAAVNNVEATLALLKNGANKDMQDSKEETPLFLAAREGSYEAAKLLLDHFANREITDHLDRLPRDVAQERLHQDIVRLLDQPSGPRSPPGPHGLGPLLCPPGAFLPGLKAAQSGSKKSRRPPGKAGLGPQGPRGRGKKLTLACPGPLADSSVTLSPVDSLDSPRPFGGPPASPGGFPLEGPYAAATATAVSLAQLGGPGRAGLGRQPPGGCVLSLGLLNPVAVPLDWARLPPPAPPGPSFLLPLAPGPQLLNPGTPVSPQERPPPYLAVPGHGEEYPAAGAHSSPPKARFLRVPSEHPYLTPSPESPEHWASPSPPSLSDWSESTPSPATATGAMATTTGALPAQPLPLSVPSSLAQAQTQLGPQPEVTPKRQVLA

[20] = small-molecule microarray binders of probe aEGFR, primary screen, biochemical, biotinylated probe, 635/667 nm fluorescence (AID 1097); conditions: higher = more signal;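 further: probe is a biotinylated anti-EGFR antibody binding compounds printed on slides; score combines fluorescence near 667 nm and signal to noise of each spot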

| SMILES | composite z-score [1] | composite z-score [2] | composite z-score [3] | composite z-score [4] | composite z-score [5] | composite z-score [6] | composite z-score [7] | z-score [8] | composite z-score [9] | composite z-score [10] | composite z-score [11] | z-score [12] | z-score [13] | z-score [14] | composite z-score [15] | z-score [16] | composite z-score [17] | composite z-score [18] | composite z-score [19] | composite z-score [20] |
| --- | --- | --- | --- | --- | --- | --- | --- | --- | --- | --- | --- | --- | --- | --- | --- | --- | --- | --- | --- | --- |
| C=CC[C@@]1(C(N)=O)N=C(c2ccc(OCCCO)cc2)O[C@@H]1c1ccccc1CN=[N+]=[N-] | 0.626 | -0.41 | -0.0193 | 0.291 | 0.77 | 2.17 | 1.41 | 2.94 (inactive) | 1.19 | 0.0053 | 0.867 | -0.884 (inactive) | -0.398 (inactive) | -0.512 (inactive) | 3.77 | 0.0086 (inactive) | 0.444 | 0.174 | 0.638 | 0.0651 |
| O=C1[C@H]2C=C(Br)[C@H](C[C@@H]2c2ccccc2)[C@@]12CO2 | -0.357 | 0.324 | -0.0265 | 0.328 | 0.299 | -0.406 | 0.57 | 1.36 (inactive) | 0.0322 | -0.0645 | 0.366 | -0.703 (inactive) | -14.7 (active) | -0.973 (inactive) | 0.328 | -0.779 (inactive) | -0.172 | 1.36 | 0.412 | -0.156 |
| O=C1O[C@H](c2ccccc2)[C@H](c2ccccc2)N2[C@H]1[C@@H](C(=O)Nc1nc3ccccc3s1)[C@]1(C(=O)Nc3ccc(C#CCCO)cc31)[C@H]2c1ccc(OCCO)cc1 | -0.379 | 0.135 | 0.0401 | 1.14 | 1.19 | 0.887 | 0.975 | -0.0455 (inactive) | 0.119 | 0.224 | 1.55 | 0.737 (inactive) | 0.933 (inactive) | 2.84 (inactive) | 3.19 | 0.0573 (inactive) | -0.137 | 1.72 | 1.12 | -0.0368 |
| CC1CC/C=C\[C@H]2OC34C=CCN(Cn5nnc6ccccc65)C(=O)[C@H]3N(C(CO)C(C)C)C(=O)[C@@H]4C2C(=O)O1 (stereo not given in full) | 0.0351 | -0.804 | -0.175 | -0.266 | 0.145 | 1.22 | 1.42 | 0.298 (inactive) | -0.314 | 0.0505 | 1.34 | -0.973 (inactive) | -1.02 (inactive) | -0.931 (inactive) | 3.28 | 0.309 (inactive) | 0.0723 | -0.772 | 0.113 | -0.0987 |
| [N-]=[N+]=NCc1ccccc1C[C@]1(C(=O)NCC(O)CO)N=C(c2ccc(OCCCO)cc2)O[C@H]1c1ccccc1 (stereo not given in full) | 0.881 | 0.34 | -0.0039 | -0.48 | -0.316 | 0.958 | 0.849 | -0.938 (inactive) | 0.506 | 0.158 | -0.434 | -0.0234 (inactive) | 0.559 (inactive) | -1.04 (inactive) | 2.62 | 0.478 (inactive) | 0.38 | -0.918 | -1.29 | -0.0758 |
| COC(=O)[C@@]1(Cc2ccccc2)[C@H]2c3cc(C(=O)N4CCCC4)n(CC4CC4)c3C[C@H]2CN1C(=O)c1ccccc1 | 0.963 | 0.365 | 0.424 | 0.703 | 1.6 | 1.64 | 1.14 | 0.692 (inactive) | 2.15 | 0.337 | 1.21 | 0.0645 (inactive) | 0.513 (inactive) | 0.667 (inactive) | 3.32 | -0.887 (inactive) | 0.508 | 0.294 | 1.05 | 0.776 |

— PubChem BioAssay
